Test results reported in the supplement of paper PMC8975748.
Where a name gives a salt, the structure may show the parent alone.

test system: Saccharomyces cerevisiae BY4741 SeMeCo community; assay: z-score of subpopulation abundance vs DMSO median, subpopulation auxotrophic for U; higher = larger share of this subpopulation than in DMSO controls; conditions: 10 µM; 24 h; SM minimal medium; subpopulation (auxotrophy): U
Protocol: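 Fluorescent four-plasmid SeMeCo (self-establishing metabolically cooperating S. cerevisiae BY4741 community; plasmids pH-mRuby2, pL-mWasabi, pU-eCFP, pM-TagRFP657) was grown 24 h in minimal SM medium with each Selleck FDA-approved drug at 10 µM in 384-well plates. Cells were fixed and imaged by high-content confocal microscopy. For each auxotrophic subpopulation (and the prototroph), a z-score gives the deviation from the DMSO vehicle-control population median.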

| Compound | z-score of subpopulation abundance |
| --- | --- |
| CCn1cc(C(=O)O)c(=O)c2cc(F)c(N3CCNC(C)C3)c(F)c21 (stereo not given) [Lomefloxacin HCl] | -0.45 |
| COc1cccc2c1C(=O)c1c(O)c3c(c(O)c1C2=O)CC(O)(C(=O)CO)CC3OC1CC(N)C(O)C(C)O1 (stereo not given) [Doxorubicin (Adriamycin) HCl] | 4.2 |
| C[C@H](NCc1ccc(OCc2cccc(F)c2)cc1)C(N)=O [Safinamide Mesylate] | -0.34 |
| NC1CCN(c2nc3c(cc2F)c(=O)c(C(=O)O)cn3-c2ccc(F)cc2F)C1 (stereo not given) [Tosufloxacin p-Toluenesulfonate Hydrate] | -0.39 |
| O=C(O[C@@H]1C[C@@H]2C[C@H]3C[C@H](C1)N2CC3=O)c1c[nH]c2ccccc12 [Dolasetron Mesylate] | 0.89 |
| CC(=O)NS(=O)(=O)c1ccc(N)cc1 [Sulfacetamide Sodium] | 0.86 |
| Fc1ccc(C(c2ccc(F)cc2)N2CCN(C/C=C/c3ccccc3)CC2)cc1 [Flunarizine 2HCl] | -0.07 |
| NC(=O)C(c1ccccc1)(c1ccccc1)[C@@H]1CCN(CCc2ccc3c(c2)CCO3)C1 [Darifenacin HBr] | 0.01 |
| COc1cc(N)c(Cl)cc1C(=O)NC1CCN(CCCOc2ccc(F)cc2)CC1OC (stereo not given) [Cisapride hydrate] | 0.95 |
| CCNC(=O)[C@@H]1CCCN1C(=O)[C@H](CCCNC(=N)N)NC(=O)[C@H](CC(C)C)NC(=O)[C@@H](CC(C)C)NC(=O)[C@H](Cc1ccc(O)cc1)NC(=O)[C@H](CO)NC(=O)[C@H](Cc1c[nH]c2ccccc12)NC(=O)[C@H](Cc1c[nH]cn1)NC(=O)[C@@H]1CCC(=O)N1 [Leuprolide Acetate] | 0.31 |
| CCCCCCCCc1ccc(CCC(N)(CO)CO)cc1 [Fingolimod] | -1.09 |
| Cc1ccc(Sc2ccccc2N2CCNCC2)c(C)c1 | -0.43 |
| CNCC[C@H](Oc1cccc2ccccc12)c1cccs1 [Duloxetine HCl] | -0.11 |
| CCOc1ccc2ccccc2c1C(=O)N[C@@H]1C(=O)N2[C@@H]1SC(C)(C)[C@@H]2C(=O)O [Nafcillin Sodium] | -0.63 |
| Oc1c(Br)cc(Br)c2cccnc12 [Broxyquinoline] | -3.11 |
| O=C1c2cccc3c2[C@H](CCC3)CN1[C@@H]1CN2CCC1CC2 [Palonosetron] | -0.35 |
| C[C@@H]1[C@H](O)[C@@H](C)/C=C/C=C/C=C/C=C/C=C/C=C/C=C/[C@H](O[C@@H]2O[C@H](C)[C@@H](O)[C@H](N)[C@@H]2O)C[C@@H]2O[C@](O)(C[C@@H](O)C[C@@H](O)[C@H](O)CC[C@@H](O)C[C@@H](O)CC(=O)O[C@H]1C)C[C@H](O)[C@H]2C(=O)O [Amphotericin B] | -0.38 |
| CCOc1cc(N)c(Cl)cc1C(=O)NCC1CN(Cc2ccc(F)cc2)CCO1 (stereo not given) [Mosapride Citrate] | 0.31 |
| Cc1nccn1CC1CCc2c(c3ccccc3n2C)C1=O (stereo not given) [Ondansetron HCl] | 0.47 |
| CO[C@H]1O[C@@H]2O[C@@]3(C)CC[C@H]4[C@H](C)CC[C@@H]([C@H]1C)[C@@]24OO3 [Artemether] | 0.63 |

| Compound | z-score of subpopulation abundance |
| --- | --- |
| Nc1nc2[nH]cc(CCc3ccc(C(=O)N[C@@H](CCC(=O)O)C(=O)O)cc3)c2c(=O)[nH]1 [Pemetrexed Disodium Hydrate] | -1.03 |
| CN1C(C(=O)Nc2ccccn2)=C(O)c2sc(Cl)cc2S1(=O)=O [Lornoxicam] | 0.67 |
| CO[C@H]1C[C@@H]2CC[C@@H](C)[C@@](O)(O2)C(=O)C(=O)N2CCCC[C@H]2C(=O)O[C@H]([C@H](C)C[C@@H]2CC[C@H](n3cnnn3)[C@H](OC)C2)CC(=O)[C@H](C)/C=C(\C)[C@@H](O)[C@@H](OC)C(=O)[C@H](C)C[C@H](C)/C=C/C=C/C=C/1C [Zotarolimus(ABT-578)] | 3.68 |
| Cc1noc(NS(=O)(=O)c2ccc(N)cc2)c1C [Sulfisoxazole] | 0.32 |
| Cc1ccc2c(Cl)cc(Cl)c(O)c2n1 [Chlorquinaldol] | -6.35 |
| CC/C=C(\C(=O)N[C@@H]1C(=O)N2C(C(=O)OCOC(=O)C(C)(C)C)=C(COC(N)=O)CS[C@H]12)c1csc(N)n1 [Cefcapene Pivoxil Hydrochloride] | 0.38 |
| Cc1c(Nc2ncccc2C(=O)O)cccc1C(F)(F)F [Flunixin Meglumin] | 0.63 |
| N=C(N)NC(=O)c1nc(Cl)c(N)nc1N [Amiloride HCl dihydrate] | -3.02 |
| Cc1cc(C)nc(O)n1.O=C(Nc1ccc([N+](=O)[O-])cc1)Nc1ccc([N+](=O)[O-])cc1 [Nicarbazin] | 0.5 |
| O=C(O)c1cccnc1Nc1cccc(C(F)(F)F)c1 [Niflumic acid] | 0.51 |
| C=C[C@]1(C)C[C@@H](OC(=O)CSC(C)(C)CNC(=O)[C@H](N)C(C)C)[C@]2(C)[C@H](C)CC[C@]3(CCC(=O)[C@H]32)[C@@H](C)[C@@H]1O [Valnemulin HCl] | 0.15 |
| COc1nc2ccc(Br)cc2cc1[C@@H](c1ccccc1)[C@@](O)(CCN(C)C)c1cccc2ccccc12 [Bedaquiline fumarate] | 0.97 |
| CCOC(=O)c1ccc(O)cc1 [Ethylparaben] | 1.83 |
| OCCN1CCN(CCCN2c3ccccc3Sc3ccc(Cl)cc32)CC1 [Perphenazine] | 0.29 |
| CC[N+](CC)(CC)CCOc1cccc(OCC[N+](CC)(CC)CC)c1OCC[N+](CC)(CC)CC [Gallamine Triethiodide] | 0.76 |
| CO/N=C(\C(=O)N[C@@H]1C(=O)N2C(C(=O)OC(C)OC(C)=O)=C(COC(N)=O)CS[C@H]12)c1ccco1 (stereo not given in full) [Cefuroxime axetil] | 1.94 |
| O=C1NC(=O)C(c2ccccc2)(c2ccccc2)N1 [Phenytoin] | 0.51 |
| COc1ccnc(C[S+]([O-])c2nc3cc(OC(F)F)ccc3[nH]2)c1OC (stereo not given) [Pantoprazole] | -0.43 |
| CO/N=C(\C(=O)N[C@@H]1C(=O)N2C(C(=O)[O-])=C(C[N+]3(C)CCCC3)CS[C@H]12)c1csc(N)n1 [Cefepime Dihydrochloride Monohydrate] | -0.42 |
| CO/N=C(\C(=O)N[C@@H]1C(=O)N2C(C(=O)[O-])=C(C[n+]3cccc4c3CCC4)CS[C@H]12)c1csc(N)n1 [Cefpirome sulfate] | -0.71 |
